# According to the supplement of paper PMC4709259:
# Counter-ions that a name gives are not always drawn. ± gives the standard deviation.
# Tests used:
# Jurkat [1] = assay: mean cell size (FSC-A) relative to DMSO control (fraction of control); higher = larger cells; settings: 48 h
# Method in brief: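 Jurkat cells at 600 cells/µl were incubated for 1 h and then treated for 48h with the Enzo Screen-Well FDA Approved Drug Library v2.0 at 25µM, with DMSO at 0.9% (v/v) final. Compounds that reduced counts below 20% of controls were retested in 10-fold dilutions down to 25nM. Cell count and mean cell size, taken as forward scatter area, were measured by flow cytometry relative to solvent-only controls. Each plate carried 6-12 controls, and values are means of 3 biological replicates.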
# Jurkat [2] = assay: cell count relative to DMSO control (fraction of control); higher = more cells (less growth inhibition); settings: 48 h
SMILES,mean cell size (Jurkat [1]),cell count (Jurkat [2])
NC(=O)NO [Hydroxyurea] (concentration: 25 µM),0.958 ± 0.017,1.06 ± 0.099
COc1ccc(Cl)cc1C(=O)NCCc1ccc(S(=O)(=O)NC(=O)NC2CCCCC2)cc1 [Glyburide] (concentration: 25 µM),1.02 ± 0.051,0.806 ± 0.047
Nc1ccc(S(=O)(=O)c2ccc(N)cc2)cc1 [Dapsone] (concentration: 25 µM),0.9573 ± 0.0072,0.976 ± 0.1
Cc1nc(Nc2ncc(C(=O)Nc3c(C)cccc3Cl)s2)cc(N2CCN(CCO)CC2)n1 [Dasatinib] (concentration: 2.5 µM),0.8161 ± 0.0028,1.03 ± 0.063
CC(N)C12CC3CC(CC(C3)C1)C2 (stereo unspecified) [Rimantadine·HCl] (concentration: 25 µM),1.02 ± 0.055,0.697 ± 0.067
O=C(O)C[C@H](O)C[C@H](O)/C=C/c1c(C2CC2)nc2ccccc2c1-c1ccc(F)cc1 [Pitavastatin Calcium] (concentration: 25 µM),0.9938 ± 0.0093,0.647 ± 0.065
CC(C)OC(=O)CCC/C=C\C[C@@H]1[C@@H](/C=C/[C@@H](O)COc2cccc(C(F)(F)F)c2)[C@H](O)C[C@@H]1O [Travoprost] (concentration: 25 µM),0.92 ± 0.022,0.668 ± 0.084
CN(C)CC/C=C1/c2ccccc2COc2ccc(CC(=O)O)cc21 [Olopatadine] (concentration: 25 µM),0.976 ± 0.029,0.929 ± 0.1
COc1cc2c(cc1OC)C(=O)C(CC1CCN(Cc3ccccc3)CC1)C2 (stereo unspecified) [Donepezil·HCl] (concentration: 25 µM),1.032 ± 0.0096,0.487 ± 0.13
CC[C@@H]([C@H](C)O)n1ncn(-c2ccc(N3CCN(c4ccc(OC[C@@H]5CO[C@@](Cn6cncn6)(c6ccc(F)cc6F)C5)cc4)CC3)cc2)c1=O [Posaconazole] (concentration: 25 µM),1.02 ± 0.032,1.016 ± 0.0028
CCCNC(C)C(=O)Nc1c(C)csc1C(=O)OC (stereo unspecified) [Articaine·HCl] (concentration: 25 µM),0.96 ± 0.028,0.738 ± 0.059
C[C@@H]1C[C@H]2[C@@H]3CCC4=CC(=O)C=C[C@]4(C)[C@@]3(F)[C@@H](O)C[C@]2(C)[C@@]1(O)C(=O)CO [Dexamethasone] (concentration: 25 µM),0.917 ± 0.019,0.819 ± 0.11
O=C(CCCN1CCC(O)(c2ccc(Cl)cc2)CC1)c1ccc(F)cc1 [Haloperidol] (concentration: 25 µM),1.04 ± 0.057,0.609 ± 0.16
Clc1ccc(CSC(Cn2ccnc2)c2ccc(Cl)cc2Cl)cc1 (stereo unspecified) [Sulconazole Nitrate] (concentration: 25 µM),0.953 ± 0.023,0.923 ± 0.11
O=C(NCC1CCCCN1)c1cc(OCC(F)(F)F)ccc1OCC(F)(F)F (stereo unspecified) [Flecainide Acetate] (concentration: 25 µM),0.97 ± 0.014,0.725 ± 0.033
N[C@@H](C(=O)N[C@@H]1C(=O)N2C(C(=O)O)=C(Cl)CS[C@H]12)c1ccccc1 [Cefaclor] (concentration: 25 µM),0.916 ± 0.015,1.03 ± 0.097
C[C@]12CCC(=O)C=C1[C@@H]1C[C@@H]1[C@H]1[C@@H]3[C@@H]4C[C@@H]4[C@@]4(CCC(=O)O4)[C@@]3(C)CC[C@@H]12 [Drospirenone] (concentration: 25 µM),0.962 ± 0.03,0.692 ± 0.11
CC(=O)N[C@H]1[C@H]([C@H](O)[C@H](O)CO)OC(C(=O)O)=C[C@@H]1NC(=N)N [Zanamivir] (concentration: 25 µM),0.993 ± 0.052,0.647 ± 0.18
NCC(=O)CCC(=O)O [Aminolevulinic Acid·HCl] (concentration: 25 µM),0.911 ± 0.013,0.638 ± 0.08
O=C(C1CCCCC1)N1CC(=O)N2CCc3ccccc3C2C1 (stereo unspecified) [Praziquantel] (concentration: 25 µM),0.996 ± 0.028,0.781 ± 0.048
CO/N=C(\C(=O)N[C@@H]1C(=O)N2C(C(=O)OC(C)OC(C)=O)=C(COC(N)=O)CS[C@H]12)c1ccco1 (stereo partly specified) [Cefuroxime Axetil] (concentration: 25 µM),0.99 ± 0.028,0.895 ± 0.057
CC(=O)OCC(=O)[C@@]1(O)CC[C@H]2[C@@H]3CCC4=CC(=O)CC[C@]4(C)[C@@]3(F)[C@@H](O)C[C@@]21C [Fludrocortisone Acetate] (concentration: 25 µM),0.932 ± 0.058,0.63 ± 0.033
NC[C@H]1O[C@H](O[C@H]2[C@H](O)[C@@H](O[C@H]3O[C@H](CO)[C@@H](O)[C@H](N)[C@H]3O)[C@H](N)C[C@@H]2N)[C@H](N)C[C@@H]1O [Tobramycin] (concentration: 25 µM),1.01 ± 0.054,0.65 ± 0.082
